Measured values taken from PubChem BioAssay AID1259370 (Center for Chemical Genomics, University of Michigan, 2018).
The whole screen tested about 94,000 compounds, of which about 680 (0.72%) were called active. Only a selection was taken, and actives are over-represented in it overall. A number with no mark means an inactive call. Rule as the data show it: active = z-score above about 3.2; inactive = the rest.

Biological target: M-phase inducer phosphatase 2 (Homo sapiens) + Cyclin-dependent kinase 2 (Homo sapiens) + Cyclin-A2 (Homo sapiens) (UniProt P30305+P24941+P20248)
Test: primary biochemical HTRF screen for inhibition of M-phase inducer phosphatase 2 binding to cyclin-dependent kinase 2/cyclin A (AID 1259370)
Conditions: HTRF CDC25B-CDK2/CyclinA binding, anti-His/anti-Flag; active compounds read high

| SMILES | z-score |
| --- | --- |
| CCOc1cccc2c1N[C@@H](c1ccc(C(=O)O)cc1)[C@H]1CC=C[C@@H]21 | 11.8 (active) |
| CC(=O)Oc1cc2c(C(=O)N3CCN(c4ccccc4)CC3)c(C)oc2c2ccccc12 | 10.8 (active) |
| O=C(CSc1ncnc2nc[nH]c12)c1ccc(O)c(O)c1 | 2.58 |
| COc1ccc(C(=O)Oc2ccc3c(c2)oc(=O)c2ccccc23)cc1 | -0.65 |
| Cc1cc(=O)nc2c3ccccc3n(CC(=O)NC3CCC(C)CC3)n12 (stereo not given) | -1.08 |
| O=C1c2ccccc2C(Nc2ccc3c(c2)OCCO3)N1c1ccc(Cl)cc1 (stereo not given) | 1.04 |
| CCOC(=O)N1CCN(CC(O)COc2ccc(OC(F)(F)F)cc2)CC1 (stereo not given) | 11.1 (active) |
| Cc1ccc(S(=O)(=O)c2nc(S(C)(=O)=O)sc2N2CCN(CCO)CC2)cc1 | -2 |
| COc1cccc([C@@H]2Nc3ccc(S(=O)(=O)Nc4ccccc4)cc3[C@@H]3C=CC[C@@H]32)c1 | -1.16 |
| Cc1cc(C)cc(Nc2nccc(=O)[nH]2)c1 | -2.01 |
| COc1ccc(C2=NS(=O)(=O)N(C)C(C(=O)N3CCN(C(=O)c4ccco4)CC3)=C2)cc1 | -0.02 |
| CCSc1nc2c(c(=O)[nH]1)C(c1ccc(OC)c(Br)c1)CC(=O)N2 (stereo not given) | -0.2 |
| COc1ccc(OC)c(C2CC(=O)N3CN(c4ccccc4OC)CSC3=C2C#N)c1 (stereo not given) | 3.41 (active) |
| Cc1ccccc1-c1noc(CSc2nnc(-c3ccncc3)n2-c2ccccc2)n1 | -0.18 |
| CC(C)CNc1cc(N2CCN(C)CC2)c2noc3c2c1C(=O)c1ccccc1-3 | -2.89 |
| Cc1nc(-n2cnc3ccccc32)c2c3c(sc2n1)CCC3 | -2.24 |
| CCn1c(SCC(=O)Nc2c(C)cc(C)cc2C)nc2c(c1=O)SCC2 | -0.71 |
| O=C(CC1Oc2ccccc2NC1=O)NCc1ccco1 (stereo not given) | -1.29 |
| Cc1cc2c(c(=O)n1CC1CCCO1)C(c1cccc(Br)c1)C(C#N)=C(N)O2 (stereo not given) | -0.22 |
| N#CC1=C2SCN(c3ccc(F)cc3)CN2C(=O)CC1c1ccc(Br)cc1 (stereo not given) | 2.31 |
| COCCOC(=O)C1=C(C)Nc2nc3ccccc3n2C1c1cccc(F)c1 (stereo not given) | -1.51 |
| COCCOC(=O)C1=C(C)NC2=C(C(=O)C(C(=O)OC)C(C)C2)C1c1cccc(Br)c1 (stereo not given) | -0.35 |
| O=C1c2cccnc2C(=O)N1c1ccc(-c2nc3ccccc3o2)cc1 | 1.03 |
| CSC1=C(C#N)C(c2ccccc2C)CC(=O)N1 (stereo not given) | -0.39 |

| SMILES | z-score |
| --- | --- |
| Cc1nc2sccn2c(=O)c1S(=O)(=O)N1CCOCC1 | -0.79 |
| O=C(c1cccnc1)N(c1ccc2oc(=O)sc2c1)S(=O)(=O)c1ccccc1 | -1.85 |
| COc1ccccc1-c1nc(SCC(=O)c2ccc(Br)cc2)n[nH]1 | -0.98 |
| O=C(C(=O)N1CCc2ccccc2C1)c1c[nH]c2ccccc12 | 10.4 (active) |
| Cn1c(=O)c2c(-c3cccc(Br)c3)n(C(CO)(CO)CO)cc2n(C)c1=O | 0.09 |
| COc1ccc(-c2csc(-c3cc4c([nH]c3=O)CC(c3ccco3)CC4=O)n2)cc1F (stereo not given) | 12.9 (active) |
| O=C(COc1ccc2c3c(c(=O)oc2c1)CCC3)OC1CCCCC1 | -1.13 |
| Cn1c(=O)c2c(c3ccccc31)OC(=O)CC2c1ccc(Br)cc1 (stereo not given) | -0.71 |
| CC(C)n1c(=O)c2c3c(sc2n(Cc2ccccc2)c1=O)COC(C)(C)C3 | -1.8 |
| CCC1(C)Cc2ccccc2-c2[nH]c(=O)n(-c3ccccc3)c(=O)c21 (stereo not given) | -2.42 |
| COc1ccc(-n2cnc3cc(NCc4ccco4)ccc32)cc1 | -1.6 |
| Cc1nc(N2CCCCC2)cc(N2CCN(S(=O)(=O)c3ccc(F)cc3)CC2)n1 | -1.52 |
| CC(C)NC(=O)Nc1ccc2snnc2c1 | 5.16 (active) |
| CCN1CCN(c2c(C(=O)c3ccccc3)cnc3cc4c(cc23)OCCO4)CC1 | 2.74 |
| CCN(CC)S(=O)(=O)c1nnc(NC(=O)C(C)C)s1 | -1.69 |
| CNC(=O)c1c(NC(=O)c2cc(=O)c3ccccc3o2)sc2c1CCCC2 | -0.57 |
| COc1cccc(C2CC(=O)N3CN(c4ccc(Br)cc4)CSC3=C2C#N)c1 (stereo not given) | 7.44 (active) |
| CC(C)CC(=O)Nc1ccc2nsnc2c1 | -1.58 |
| COc1ccc(COC(=O)C2=C(C)NC3=C(C(=O)CCC3)C2c2ccc(Br)cc2)cc1 (stereo not given) | -0.5 |
| COc1cc(NC(=O)c2nn3c(C(F)(F)F)cc(-c4cccs4)nc3c2Cl)cc([N+](=O)[O-])c1 | -3.72 |
| C=CCN1C=C(OC(=O)COc2ccccc2)c2ccccc2S1(=O)=O | -2.21 |
| CCC12CN3CC(CC)(CN(C1)C3c1cccc(N)c1)C2=O (stereo not given) | -0.44 |
| Cc1n[nH]c(=O)c2nn(-c3ccccc3)c(C)c12 | 0.76 |
| Cc1ccc(CC2CC(=O)N(c3nc(C)cc(C)n3)C2=O)cc1 (stereo not given) | -0.93 |

| SMILES | z-score |
| --- | --- |
| CC12CC3(C)CC(C)(C1)CC(C(=O)NC(C)(C)CO)(C2)C3 | -1.12 |
| O=C(CSCc1cnn(-c2ccccc2)c1-n1cccc1)Nc1ccc2c(c1)OCCO2 | -1.15 |
| CCCc1cc(-c2n[nH]c(C)c2-c2ccc3c(c2)OCCO3)c(O)cc1O | 1.36 |
| O=C(OCC1CCCO1)c1c(-c2ccccc2)c(-c2ccccc2)n[nH]c1=O (stereo not given) | -1.18 |
| COc1cc(C2CC(=O)N3CN(c4ccc(Br)cc4)CSC3=C2C#N)ccc1O (stereo not given) | 0.91 |
| COc1ccc(-c2ccc(Cc3nc(-c4ccc(OC)cc4)no3)cc2)cc1 | -3.73 |
| Cc1nc2c3ccccc3n3c(CCCC(=O)N4CCC(C(N)=O)CC4)nnc3n2n1 | 0.97 |
| COCCCn1c(SC2CCOC2=O)nc2c(sc3ccccc32)c1=O (stereo not given) | -3.05 |
| O=C(/C=C/c1ccc(-c2ccccc2[N+](=O)[O-])o1)Nc1cc(Cl)c(Cl)cc1Cl | 3.71 (active) |
| Cc1ccc(NC(=O)CSc2nc(N)c3c4c(sc3n2)COC(C(C)C)C4)cc1 (stereo not given) | -24.7 |
| O=C(O)C1CCCN(c2cnccn2)C1 (stereo not given) | 0.23 |
| O=C(NCCN1CCOCC1)c1nnc(CS(=O)(=O)c2ccccc2)o1 | -1.86 |
| CC1CCN(c2cc(NCC(=O)O)c3c4c(onc24)-c2ccccc2C3=O)CC1 | 13.8 (active) |
| COc1ccc2cc3c(N)nn(C(=O)Cn4c(=O)oc5ccccc54)c3nc2c1 | -0.84 |
| CCN1CCCC1CNC(=O)c1sc2nc(C)cc(C)c2c1-n1cccc1 (stereo not given) | -0.15 |
| O=C(C1CCN(S(=O)(=O)c2cccs2)CC1)N1CCN(c2ccccc2Cl)CC1 | -0.01 |
| CCSc1ncc(Cl)c(C(=O)Nc2nc(C)c(C(=O)OCC(C)C)s2)n1 | -1.22 |
| COc1ccc(-c2csc(-c3cc4c([nH]c3=O)CC(c3ccc(OC)c(OC)c3)CC4=O)n2)cc1 (stereo not given) | -1.19 |
| O=C(O)c1cccc(N2C(=O)c3ccc4c5c(ccc(c35)C2=O)CC4)c1 | 8.86 (active) |
| COc1ccc(OCC(O)CN2CCC(C)CC2)cc1 (stereo not given) | 1.91 |
| Cc1[nH]c2ccccc2c1C1(O)C(=O)N(Cc2cccs2)c2ccc(Br)cc21 (stereo not given) | 1.66 |
| CCc1cc2c(cc3c(=O)n(CC(=O)NCCCOC)nc(CC)n32)s1 | -1.5 |
| CCOC(=O)C1=C(C)NC2=C(C(=O)c3ccccc32)C1c1ccc(OC(=O)c2ccccc2)cc1 (stereo not given) | 11.9 (active) |
| COc1cc(C2CC(=O)N3CN(c4ccccc4)CSC3=C2C#N)ccc1O (stereo not given) | 0.52 |

| SMILES | z-score |
| --- | --- |
| Cc1nn(C(C)C(=O)NCc2ccco2)c(=O)c2cc3occc3n12 (stereo not given) | -0.04 |
| COc1ccc(C2CC(=O)N3CN(c4ccccc4OC)CSC3=C2C#N)c(OC)c1 (stereo not given) | 8.02 (active) |
| CCOc1ccc(C2CC(=O)Nc3nc(SC)[nH]c(=O)c32)cc1OC (stereo not given) | -2.13 |
| COc1ccc(-c2n[nH]c3c2C(c2cccc(Br)c2)NC3=O)cc1 (stereo not given) | 0.39 |
| CCCc1nc(C)cc(N2CCOCC2)n1 | -1.62 |
| NC(=O)C1CCN(C(=O)C(=O)c2c[nH]c3ccccc23)CC1 | -2.56 |
| CC(C)C(=O)Nc1sc2c(c1C(=O)O)CCCC2 | -2.62 |
| ONC(=Nc1ccc2c(c1)OCO2)C(=Nc1ccc2c(c1)OCO2)NO | 20.3 (active) |
| O=C(CN1CCN(c2ccccn2)CC1)c1ccc2c(c1)CCN2 | -2.4 |
| CCN1CCCC1CNC(=O)c1nnc(CS(=O)(=O)c2ccccc2)o1 (stereo not given) | 7.59 (active) |
| Cc1ccc(NS(=O)(=O)C2CCS(=O)(=O)C2)cc1Cl (stereo not given) | -1.16 |
| Cn1c(C(=O)N2CCC(C(=O)N3CCN(c4ccccc4)CC3)CC2)cc2sccc21 | -0.7 |
| O=C1C2N=NN(Cc3cccc(F)c3)C2C(=O)N1c1ccccc1 (stereo not given) | 0.2 |
| CCOC(=O)C(Sc1nc(N2CCOCC2)c2c(c1C#N)CC(C)(C)OC2)c1ccccc1 (stereo not given) | -1.85 |
| CC1=C(C(=O)OCC2CCCO2)C(c2cccc(Cl)c2)C2=C(CC(c3cccs3)CC2=O)N1 (stereo not given) | -0.95 |
| Cc1ccc(CNc2n[nH]c(-c3ccco3)n2)cc1 | -1.84 |
| CCOC(=O)c1sc(NC(=O)c2cc3ccccc3o2)c(C(=O)OCC)c1C | -1.55 |
| Cc1nc(N)[nH]c(=O)c1Br | 0.46 |
| Nc1ncnc2nc(SCC(=O)NCc3ccco3)[nH]c12 | -1.28 |
| CCOC(=O)c1c(NC(=O)Nc2cccc(Cl)c2)sc2c1CCCC2 | -0.86 |
| C=CCN1C(=O)/C(=C/c2ccc(OC(=O)C34CC5CC(CC(C5)C3)C4)c(OC)c2)SC1=S | -2.28 |
| CC1CC(C)CN(C(=O)C(=O)c2c[nH]c3ccccc23)C1 (stereo not given) | -1.24 |
| CCOC(=O)c1sc2nc3c(c(-c4ccco4)c2c1N)CCC3 | -2.78 |
